From PubChem BioAssay come the findings set out here.

Assay [1] can be described thus: small molecules captured by biotinylated probe aFSTL3 – biochemical, small-molecule microarray, fluorescence 635/667, stem cell growth factor project, primary screen (AID 1064).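 Also: measures binding of the biotinylated anti-FSTL3 antibody to printed compounds.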 The following applies: higher = more signal.
The nature of assay [2]: binders from COS7 lysate, DM2A8 probe, primary screen, torsin A project, cell lysate, small-molecule microarray, fluorescence 635/667 (AID 1065). The following applies: higher = more signal, COS7 lysate expressing mutant human TOR1A.
Assay [3] can be described thus: small molecules captured by biotinylated probe aFGF2 – biochemical, small-molecule microarray, fluorescence 635/667, stem cell growth factor project, primary screen (AID 1067).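 Also: measures binding of biotinylated aFGF2 protein to printed compounds on slides; z-score merges feature fluorescence and signal-to-noise across triplicate slides.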 The following applies: higher = more signal.
A short description of assay [4]: small molecules captured by biotinylated probe aFGF10 – biochemical, small-molecule microarray, fluorescence 635/667, stem cell growth factor project, primary screen (AID 1071).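 Also: score merges 667 nm spot intensity and signal to noise from triplicate slides.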 The following applies: higher = more signal.
Assay [5] concerns the target Neurogenic locus notch homolog protein 2 (Homo sapiens) (UniProt Q04721). Kind of assay: small molecules binding Notch2 protein – biochemical, small-molecule microarray, 635 nm fluorescence, stem cell growth factors, primary screen (AID 1073). The following applies: higher = more signal.
The target in assay [6] is Pro-neuregulin-1, membrane-bound isoform (Homo sapiens) (UniProt Q02297). Kind of assay: small molecules binding neuregulin-1 protein – biochemical, small-molecule microarray, fluorescence 635/667, psychiatric disease protein project, primary screen (AID 1075).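 Also: score combines 667 nm spot fluorescence with signal to noise.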 The following applies: NRG1 binding, 635 nm fluorescence, higher = more signal.
The subject of assay [7] is Neuregulin-1 EGF-like domain. Kind of assay: small molecules binding NRG1 EGF domain – biochemical, small-molecule microarray, 635 nm fluorescence, primary screen (AID 1081).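 Also: binding of the protein to compounds printed on small-molecule microarray slides.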 The following applies: higher = more signal.
Assay [8] can be described thus: FRG1 expression reporter modulators in myotubes – cell-based, C2C12 myotubes, firefly/Renilla luciferase, luminescence, FRG1 inhibition for FSHD, primary screen (AID 1084). The following applies: FRG1 promoter luciferase, higher = more signal, called active from +8 up or from −8 down.
The nature of assay [9]: small molecules captured by biotinylated probe aFST – biochemical, small-molecule microarray, fluorescence 635/667, stem cell growth factor project, primary screen (AID 1086).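 Also: score merges 667 nm fluorescence with signal-to-noise of each printed compound spot.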 The following applies: higher = more signal.
Assay [10] can be described thus: binders of probe aHhip on microarray, primary screen, stem cell growth factor project, biochemical, small-molecule microarray, fluorescence 635/667 (AID 1087).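 Also: score merges spot fluorescence at 667nm with spot signal to noise ratio.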 The following applies: higher = more signal.
For assay [11], the system named is PRMT1 (protein arginine N-methyltransferase 1). Kind of assay: small molecules binding arginine methyltransferase PRMT1 – biochemical, small-molecule microarray, 635 nm fluorescence, primary screen (AID 1088).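 Also: binding of Prmt1 protein to compounds spotted on small-molecule microarray slides.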 The following applies: higher = more signal.
Assay [12] can be described thus: growth effects on S. cerevisiae YJM789 – YJM789 clinical isolate, OD600, 24 h, basal, primary screen (AID 1089).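 Also: growth of clinical yeast isolate S. cerevisiae YJM 789 seeded 1000 cells per well; test concentration not given here.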 The following applies: higher = more signal, called active from +8 up or from −8 down.
A short description of assay [13]: S. pombe growth modifiers, basal conditions – strain 972, OD600, 24 h, no modulator, primary screen (AID 1090).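 Also: basal condition with compound alone and no growth modifier present; test concentration not given here.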 The following applies: S. pombe 972 growth, higher = more signal, called active from +8 up or from −8 down.
Assay [14] can be described thus: budding yeast growth modifiers under rapamycin – strain BY4716, OD600, 96 h, primary screen (AID 1091). Also: test concentration not given here. The following applies: S. cerevisiae BY4716 + rapamycin, higher = more signal, called active from +8 up or from −8 down.
For assay [15], the target named is Torsin-1A-interacting protein 2 (Homo sapiens) (UniProt Q8NFQ8). Kind of assay: small molecules binding lysate-expressed LULL1 – cell lysate, human LULL1 lysate, 635/667 nm fluorescence, primary screen (AID 1092).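 Also: probe is lysate of COS7 cells overexpressing human LULL1; score merges per-feature 667 nm fluorescence with signal-to-noise.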 The following applies: small-molecule microarray, hLULL1 lysate binding, 635 nm fluorescence; higher = more signal.
The nature of assay [16]: optical density change of DRC41 E. coli – strain DRC41, OD650, 24 h, E. coli filamentation project, primary screen (AID 1093).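 Also: MC1000 strain lacking acrAB efflux and sulA so SOS filamentation is blocked; test concentration not given here.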 The following applies: E. coli DRC41 growth, higher = more signal, called active from +8 up or from −8 down.
Assay [17] can be described thus: probe aLefty2 binding to arrayed compounds – biochemical, biotinylated probe, 635/667 nm fluorescence, primary screen (AID 1094).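 Also: score merges spot fluorescence near 667 nm with spot signal-to-noise ratio.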 The following applies: small-molecule microarray, higher = more signal.
The test system of assay [18] is Noggin (protein binding on small-molecule microarray). Kind of assay: small molecules binding Noggin protein – biochemical, 635/667 nm fluorescence, primary screen (AID 1095).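 Also: score merges 667 nm feature fluorescence with signal to noise over triplicate slides.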 The following applies: 635 nm fluorescence, higher = more signal.
In assay [19] the target is Neurogenic locus notch homolog protein 3 (Homo sapiens) (UniProt Q9UM47). Kind of assay: small molecules binding NOTCH3 protein – biochemical, 635/667 nm fluorescence, primary screen (AID 1096). The following applies: small-molecule microarray, 635 nm fluorescence, higher = more signal.
Assay [20] in a line: probe aEGFR binding to arrayed compounds – biochemical, biotinylated probe, 635/667 nm fluorescence, primary screen (AID 1097).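 Also: probe is a biotinylated anti-EGFR antibody binding compounds printed on slides; score combines fluorescence near 667 nm and signal to noise of each spot.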 The following applies: small-molecule microarray, higher = more signal.

Activity calls are given as the source filed them.

Chain of Neurogenic locus notch homolog protein 3 (Homo sapiens) (Q9UM47 whole entry, looked up): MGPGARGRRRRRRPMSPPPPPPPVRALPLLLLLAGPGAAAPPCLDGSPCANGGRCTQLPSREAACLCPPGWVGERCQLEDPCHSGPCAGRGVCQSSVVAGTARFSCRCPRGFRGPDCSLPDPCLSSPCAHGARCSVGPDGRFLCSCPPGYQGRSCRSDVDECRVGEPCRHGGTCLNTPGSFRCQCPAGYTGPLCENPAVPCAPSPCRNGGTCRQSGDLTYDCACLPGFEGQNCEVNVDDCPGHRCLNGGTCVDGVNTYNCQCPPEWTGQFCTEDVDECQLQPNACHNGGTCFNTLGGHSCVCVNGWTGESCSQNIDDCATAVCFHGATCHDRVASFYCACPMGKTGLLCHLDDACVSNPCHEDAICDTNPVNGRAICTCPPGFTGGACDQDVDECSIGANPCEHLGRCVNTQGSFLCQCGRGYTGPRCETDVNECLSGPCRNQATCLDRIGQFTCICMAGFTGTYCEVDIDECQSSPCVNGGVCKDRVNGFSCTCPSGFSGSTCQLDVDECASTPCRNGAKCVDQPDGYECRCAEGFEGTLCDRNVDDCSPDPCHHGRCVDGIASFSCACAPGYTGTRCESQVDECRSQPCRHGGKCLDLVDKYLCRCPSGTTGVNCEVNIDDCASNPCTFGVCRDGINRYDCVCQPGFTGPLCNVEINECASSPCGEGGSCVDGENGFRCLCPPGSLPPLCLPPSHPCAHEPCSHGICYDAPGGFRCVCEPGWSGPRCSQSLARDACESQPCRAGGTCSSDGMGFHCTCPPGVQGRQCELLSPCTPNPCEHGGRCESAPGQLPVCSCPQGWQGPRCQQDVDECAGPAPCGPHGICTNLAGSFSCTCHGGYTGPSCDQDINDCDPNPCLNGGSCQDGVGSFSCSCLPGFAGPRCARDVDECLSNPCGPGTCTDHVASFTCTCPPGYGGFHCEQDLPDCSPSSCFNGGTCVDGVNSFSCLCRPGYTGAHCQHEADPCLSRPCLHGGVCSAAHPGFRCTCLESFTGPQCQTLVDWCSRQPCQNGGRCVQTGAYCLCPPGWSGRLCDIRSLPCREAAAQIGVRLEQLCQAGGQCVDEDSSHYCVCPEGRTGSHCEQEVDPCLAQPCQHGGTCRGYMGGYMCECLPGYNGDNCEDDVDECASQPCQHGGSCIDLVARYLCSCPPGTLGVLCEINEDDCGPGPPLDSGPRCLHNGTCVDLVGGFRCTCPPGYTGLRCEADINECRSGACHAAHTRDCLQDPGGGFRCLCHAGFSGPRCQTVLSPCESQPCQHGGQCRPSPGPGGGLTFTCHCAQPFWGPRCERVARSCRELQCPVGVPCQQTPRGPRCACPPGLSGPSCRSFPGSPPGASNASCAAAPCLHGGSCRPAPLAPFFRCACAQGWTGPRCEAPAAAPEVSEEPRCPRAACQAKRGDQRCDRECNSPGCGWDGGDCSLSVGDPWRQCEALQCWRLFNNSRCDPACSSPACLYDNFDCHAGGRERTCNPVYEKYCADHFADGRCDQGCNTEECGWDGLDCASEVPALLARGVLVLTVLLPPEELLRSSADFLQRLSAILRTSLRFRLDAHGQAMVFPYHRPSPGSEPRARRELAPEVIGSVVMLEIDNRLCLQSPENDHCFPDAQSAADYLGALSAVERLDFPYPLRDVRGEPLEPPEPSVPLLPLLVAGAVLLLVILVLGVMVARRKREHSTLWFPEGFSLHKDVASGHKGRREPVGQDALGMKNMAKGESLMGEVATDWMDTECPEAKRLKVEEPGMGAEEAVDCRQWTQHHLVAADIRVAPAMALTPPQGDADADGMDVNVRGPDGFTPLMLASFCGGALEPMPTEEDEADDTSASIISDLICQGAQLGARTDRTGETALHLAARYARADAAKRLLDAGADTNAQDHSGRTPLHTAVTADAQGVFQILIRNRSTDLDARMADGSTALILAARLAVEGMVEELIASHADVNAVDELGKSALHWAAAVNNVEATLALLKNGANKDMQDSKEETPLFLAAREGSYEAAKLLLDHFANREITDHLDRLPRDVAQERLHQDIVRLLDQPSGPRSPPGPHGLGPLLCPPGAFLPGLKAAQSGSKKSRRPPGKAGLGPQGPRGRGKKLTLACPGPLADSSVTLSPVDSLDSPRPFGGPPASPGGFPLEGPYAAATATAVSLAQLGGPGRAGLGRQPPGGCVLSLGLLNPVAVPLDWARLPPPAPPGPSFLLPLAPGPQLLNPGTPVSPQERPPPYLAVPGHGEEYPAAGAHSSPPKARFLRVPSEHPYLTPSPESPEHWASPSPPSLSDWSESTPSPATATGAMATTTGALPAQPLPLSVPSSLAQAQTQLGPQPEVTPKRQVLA
Chain of Pro-neuregulin-1, membrane-bound isoform (Homo sapiens) (Q02297 whole entry, looked up, the tested form may be a part, canonical isoform): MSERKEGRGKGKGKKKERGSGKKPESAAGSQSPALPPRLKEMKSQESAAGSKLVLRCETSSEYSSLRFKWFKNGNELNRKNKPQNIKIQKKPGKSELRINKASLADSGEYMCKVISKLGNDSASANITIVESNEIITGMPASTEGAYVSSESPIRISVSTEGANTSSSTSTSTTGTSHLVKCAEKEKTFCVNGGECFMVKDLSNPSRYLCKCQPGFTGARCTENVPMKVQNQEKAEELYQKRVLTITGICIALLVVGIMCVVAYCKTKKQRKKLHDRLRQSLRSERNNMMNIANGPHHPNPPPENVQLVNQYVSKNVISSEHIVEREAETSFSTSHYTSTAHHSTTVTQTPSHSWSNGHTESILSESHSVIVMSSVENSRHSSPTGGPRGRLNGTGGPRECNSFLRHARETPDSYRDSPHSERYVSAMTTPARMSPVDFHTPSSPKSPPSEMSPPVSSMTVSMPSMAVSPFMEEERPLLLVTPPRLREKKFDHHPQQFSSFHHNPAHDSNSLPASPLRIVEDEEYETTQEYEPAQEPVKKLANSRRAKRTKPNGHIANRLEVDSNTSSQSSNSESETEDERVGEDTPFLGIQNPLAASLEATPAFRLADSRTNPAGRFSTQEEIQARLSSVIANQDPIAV
Chain of Torsin-1A-interacting protein 2 (Homo sapiens) (Q8NFQ8 whole entry, looked up): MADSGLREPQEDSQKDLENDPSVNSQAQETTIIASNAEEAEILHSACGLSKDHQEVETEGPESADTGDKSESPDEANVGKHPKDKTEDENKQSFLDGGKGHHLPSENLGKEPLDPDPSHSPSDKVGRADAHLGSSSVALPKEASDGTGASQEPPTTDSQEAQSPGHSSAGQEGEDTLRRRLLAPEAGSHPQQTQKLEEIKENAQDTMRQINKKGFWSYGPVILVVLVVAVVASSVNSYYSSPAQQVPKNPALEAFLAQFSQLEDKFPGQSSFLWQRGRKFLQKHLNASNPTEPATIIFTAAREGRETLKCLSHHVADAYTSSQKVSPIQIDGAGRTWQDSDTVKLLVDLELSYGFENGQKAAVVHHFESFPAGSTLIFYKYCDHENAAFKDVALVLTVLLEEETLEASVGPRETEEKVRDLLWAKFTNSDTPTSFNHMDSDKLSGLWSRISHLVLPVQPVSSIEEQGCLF

With `[N-]=[N+]=Nc1ccccc1C[C@@]1(C(=O)NCc2ccccc2)N=C(c2ccc(OCCCO)cc2)O[C@@H]1c1ccccc1`, the composite z-score in assay [1] worked out at 0.584; in assay [2] it was 0.405; in assay [3] it was 0.0421; in assay [4] it was 1.05; in assay [5] it was 1.46; in [6], 0.794. Further, the composite z-score is 0.747 in assay [7]; 0.838 in [9]; -0.0296 in [10]; 1.54 in assay [11]; 3.02 in [15]; 0.271 in assay [17]. Also, the values for the composite z-score in assay [18], in [19] and in assay [20] were 0.922, 1.03 and 0.1, respectively. In addition, the z-score in [8] was -2.86 (inactive); in assay [12] it was -1.27 (inactive); in [13], 0.326 (inactive); in [14] it was 5.57 (inactive); in [16], 0.594 (inactive).
For `COC(=O)C(CC#Cc1ccc2c(c1)[C@]1(C(=O)N2)[C@H](C(=O)N2CCN(c3ncccn3)CC2)[C@H]2C(=O)O[C@H](c3ccccc3)[C@H](c3ccccc3)N2[C@@H]1c1ccc(O)cc1)C(=O)OC`, the composite z-score in assay [1] came to 2.65; in assay [2] it was 0.987; in assay [3], 0.374; in [4] it was 1.01; in assay [5], 1.53; in [6] it was 1.44. For the same molecule, the composite z-score in assay [7] amounted to 1.31; in [9] it was 2.24; in assay [10], 0.102; in [11] it was 1.53; in assay [15], 3.25; in assay [17], 0.759. In addition, the figures for the composite z-score in assay [18], in [19] and in [20] were 1.73, 1.01 and 1.05, respectively. The z-score in assay [8] is 1.41 (inactive); in assay [12] it was 1.04 (inactive); in assay [13] it was 1.1 (inactive); in assay [14], 0.183 (inactive); in assay [16], -0.333 (inactive).
Turning to `O=C1C2C=CC(C(O)c3ccccn3)N(Nc3ccc([N+](=O)[O-])cc3)C2C(=O)N1c1ccccc1` (stereo not given), the composite z-score in assay [1] turned out to be 0.0747; in [2] it was 0.369; in assay [3], 0.0447; in assay [4] it was 0.794; in [5], 1.33; in assay [6] it was 1.82. Moreover, the composite z-score is 1.31 in assay [7]; 0.512 in assay [9]; -0.0645 in assay [10]; 0.379 in assay [11]; 1.12 in assay [15]; -0.248 in assay [17]. For the same molecule, the composite z-score in [18] was -0.493; in assay [19], 0.772; in assay [20], -0.047. Further, the z-score is 0.678 (inactive) in assay [8]; -0.931 (inactive) in assay [12]; 0.587 (inactive) in [13]; -0.622 (inactive) in assay [14]; -1.36 (inactive) in assay [16].
Regarding `CC(C)c1ccc(NN2C(C(O)c3ccccc3)C=CC3C(=O)N(c4ccccc4)C(=O)C32)cc1` (stereo not given), the composite z-score in assay [1] was determined as 0.744; in [2], 0.141; in assay [3] it was 0.117; in assay [4], 0.885; in assay [5], 1.42; in assay [6], 0.905. Further, the composite z-score was 0.793 in assay [7]; 1.13 in assay [9]; -0.265 in [10]; 0.787 in assay [11]; 2.88 in assay [15]; 0.142 in [17]. Also, the composite z-score in assay [18] is -0.621; in assay [19] it was 1.11; in [20], 0.198. For the same molecule, the z-score was 1.47 (inactive) in [8]; 1.54 (inactive) in [12]; -0.0469 (inactive) in assay [13]; 0.209 (inactive) in assay [14]; -0.213 (inactive) in [16].
Regarding `COCCOC(=O)N1C(=O)[C@@]2(c3cc(C#CCCO)ccc31)[C@H](C(=O)N1CCN(c3ncccn3)CC1)[C@H]1C(=O)O[C@H](c3ccccc3)[C@H](c3ccccc3)N1[C@@H]2c1ccc(OCCO)cc1`, the composite z-score in assay [1] is -0.372; in [2] it was 0.713; in [3], 0.0001; in assay [4] it was 0.641; in [5] it was 0.718; in [6], 1.53. The composite z-score in assay [7] is 1.3; in [9], 0.832; in [10], -0.171; in [11], 1.53; in assay [15], 3.11; in [17], -0.025. For the same molecule, the composite z-score in assay [18] was found to be 0.86; in [19], 1.05; in assay [20], 0.0193. Besides, the z-score was -0.31 (inactive) in assay [8]; 2.26 (inactive) in assay [12]; 1.9 (inactive) in assay [13]; 5.64 (inactive) in [14]; -0.466 (inactive) in assay [16].
For the molecule `O=C1c2ccccc2[C@](Cc2ccccc2I)(C(=O)NCCN2CCOCC2)[C@H](c2ccc(CO)cc2)N1Cc1ccccc1C(F)(F)F`, the composite z-score was -0.103 in [1]; 0.321 in [2]; -0.1 in assay [3]; 0.0371 in [4]; 0.614 in assay [5]; 1.2 in assay [6]. Further, the composite z-score was 1.25 in [7]; 0.558 in assay [9]; 0.0156 in [10]; 1.56 in assay [11]; 2.95 in assay [15]; -0.0376 in assay [17]. In addition, the composite z-score in assay [18] is 0.307; in assay [19] it was 1.01; in assay [20], -0.109. The z-score in [8] was -1.66 (inactive); in assay [12] it was -1.06 (inactive); in [13], -1.06 (inactive); in assay [14], -0.132 (inactive); in assay [16], -1.82 (inactive).
